Test [1] concerns the target Albumin (Bos taurus) (UniProt P02769). Description: compounds binding labelled BSA control protein – biochemical, small-molecule microarray, Alexa647 label, 635/667 nm fluorescence, artefact control for SMM control protein annotation, profiling panel (AID 1118).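 Note: score merges 667 nm emission intensity and signal-to-noise per printed compound spot.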 The conditions noted are these: BSA-A647 binding, fluorescence 635 nm, higher = more signal.
Test [2] can be described thus: probe aXIP binding to arrayed compounds – biochemical, NeuroSMM set, 635/667 nm fluorescence, primary screen (AID 1119).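 Note: probe is the protein aXip251-270 applied at 1 µg/mL to compound-printed slides; binding of probe to printed compounds measured as 667 nm fluorescence plus signal to noise.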 The conditions noted are these: small-molecule microarray, higher = more signal, called active from +8 up or from −8 down.
Test [3] in a line: probe aNOTCH3 binding on compound microarray – biochemical, small-molecule microarray, 635/667 nm fluorescence, primary screen (AID 1120).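 Note: probe is a biotin-tagged antibody raised against NOTCH3 rather than NOTCH3 protein; score merges spot fluorescence near 667 nm with spot signal to noise.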 The conditions noted are these: higher = more signal.
Test [4] is described as follows: probe aNOTCH2 binding on compound microarray – biochemical, small-molecule microarray, 635/667 nm fluorescence, primary screen (AID 1121).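 Note: score merges feature fluorescence read at 667 nm with its signal to noise.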 Particulars: higher = more signal.
Test [5] addresses Carbonic anhydrase 2 (Homo sapiens) (UniProt P00918). As to the kind of experiment: compounds binding carbonic anhydrase 2 – biochemical, small-molecule microarray, Alexa647-labelled CAII, profiling panel (AID 1122). The conditions noted are these: CAII-A647 binding fluorescence, higher = more signal.
Test [6] is described as follows: COS7 lysate on small-molecule microarray, probe aHis, 635 nm (AID 1123).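 Note: z-score combines 667nm fluorescence intensity with signal-to-noise per printed compound spot.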 The conditions noted are these: COS7 cell lysate, fluorescence, higher = more signal.
The nature of test [7]: probe aLAP1 signal on lysate-treated microarray – cell lysate, small-molecule microarray, COS7 lysate, primary screen (AID 1124).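 Note: lysate comes from COS7 cells expressing LAP1 and is applied at 0.3 µg/mL; score merges spot fluorescence near 667 nm with signal-to-noise over triplicate slides.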 The conditions noted are these: probe aLAP1, fluorescence, higher = more signal.
In test [8] the test system is Sam68 (KHDRBS1). As to the kind of experiment: compounds binding KHDRBS1 protein – biochemical, small-molecule microarray, 635 nm fluorescence, primary screen (AID 1125).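 Note: score merges 667 nm channel intensity with signal to noise over triplicate slides.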 The conditions noted are these: higher = more signal.
The test system of test [9] is Chordin-like protein 2 (CHRDL2). Description: compounds binding chordin-like 2 – biochemical, small-molecule microarray, 635 nm fluorescence, primary screen (AID 1126).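 Note: printed compound slides probed with Chrdl2 protein at 4 µg/mL for 1 h at 4 C; score merges 667 nm emission intensity with signal to noise over three replicate slides.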 Particulars: fluorescence 635 nm, higher = more signal.
In test [10] the target is Concanavalin-A (Canavalia ensiformis) (UniProt P02866). As to the kind of experiment: compounds binding concanavalin A lectin – biochemical, small-molecule microarray, Alexa647 label, 635 nm, artefact control for SMM control protein annotation, primary screen (AID 1127).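 Note: z combines 667 nm emission intensity with signal-to-noise across three replicate slides.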 Particulars: ConA-A647 binding fluorescence, higher = more signal.
A short description of test [11]: compounds binding Alexa647 anti-His antibody – biochemical, small-molecule microarray, 635 nm fluorescence, artefact control for SMM control protein annotation, primary screen (AID 1128).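 Note: score merges feature fluorescence with signal-to-noise for each printed compound spot.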 The conditions noted are these: higher = more signal.
Test [12] concerns Human papillomavirus type 1a E7 protein (residues 1-88). Description: HPV1a E7 small-molecule binders, primary screen, biochemical, small-molecule microarray, residues 1-88, 635 nm (AID 1129). The conditions noted are these: small-molecule microarray binding, fluorescence 635 nm; higher = more signal.
Test [13] addresses Focal adhesion kinase 1 (Homo sapiens) (UniProt Q05397). As to the kind of experiment: PTK2 protein binding on printed compound slides – biochemical, small-molecule microarray, 635/667 nm fluorescence, BSA, DTT, primary screen (AID 1130).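 Note: composite of spot emission at 667 nm and signal to noise over triplicate slides.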 The conditions noted are these: 635 nm fluorescence, higher = more signal.
For test [14], the system named is Fibrinogen (Alexa647-labelled). As to the kind of experiment: Alexa647-fibrinogen binding to printed small molecules – biochemical, small-molecule microarray, 635/667 nm fluorescence, artefact control for SMM control-protein annotation, profiling panel (AID 1131).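 Note: z-score merges 667 nm fluorescence with per-spot signal-to-noise over triplicate slides.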 Particulars: fibrinogen-A647 binding fluorescence, higher = more signal.
Test [15] addresses Follistatin (Homo sapiens) (UniProt P19883). As to the kind of experiment: FST protein binding to printed compounds – biochemical, small-molecule microarray, 635/667 nm fluorescence, primary screen (AID 1132). The conditions noted are these: 635 nm fluorescence, higher = more signal.
Test [16] has as its target Fibroblast growth factor 2 (Homo sapiens) (UniProt P09038). Description: basic fibroblast growth factor binding to printed compounds – biochemical, small-molecule microarray, 635/667 nm fluorescence, primary screen (AID 1133). Particulars: FGF2, fluorescence 635/667, higher = more signal.
A short description of test [17]: JC-1 mitochondrial potential readout, lung cancer cells – cell-based, A549, JC-1 fluorescence, basal, 24 h, 100 nL, profiling panel (AID 1138).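 Note: A549 lung adenocarcinoma cells under basal conditions with no added stimulus; test concentration not given here.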 The conditions noted are these: higher = more signal.
The subject of test [18] is Lefty1. Description: Lefty1 protein binding to printed compounds – biochemical, small-molecule microarray, 635/667 nm fluorescence, primary screen (AID 1139). Particulars: fluorescence 635/667, higher = more signal.
Test [19] has as its system wheat germ agglutinin (Triticum aestivum), Alexa647-labelled. Description: Alexa647-WGA lectin binding to printed small molecules – biochemical, small-molecule microarray, 635/667 nm fluorescence, artefact control for SMM control-protein annotation, profiling panel (AID 1140).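 Note: score merges 667 nm feature emission with signal to noise over triplicate slides.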 Particulars: WGA-A647 binding, 635 nm fluorescence, higher = more signal.
In test [20] the target is Luciferin 4-monooxygenase (Photinus pyralis) (UniProt P08659). As to the kind of experiment: inhibition of purified Photinus pyralis luciferase – biochemical, luminescence, purified enzyme, 2006 set, primary screen (AID 1141).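 Note: cell-free assay with purified firefly luciferase at 100 ng per well in PBS; test concentration not given here.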 The conditions noted are these: purified firefly luciferase, SteadyGlo luminescence, 30 min; higher = more signal, called active from +8 up or from −8 down.

Structures are written as SMILES. Active and inactive are the calls of the source.

Sequence of Concanavalin-A (Canavalia ensiformis) (P02866 whole entry, looked up): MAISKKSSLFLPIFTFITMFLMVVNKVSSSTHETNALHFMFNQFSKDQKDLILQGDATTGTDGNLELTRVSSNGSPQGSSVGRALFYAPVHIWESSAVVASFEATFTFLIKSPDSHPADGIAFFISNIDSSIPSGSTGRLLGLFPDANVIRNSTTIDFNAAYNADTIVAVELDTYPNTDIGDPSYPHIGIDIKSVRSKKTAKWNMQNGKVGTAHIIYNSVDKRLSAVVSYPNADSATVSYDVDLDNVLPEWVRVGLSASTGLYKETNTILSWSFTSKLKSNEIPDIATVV
Sequence of Follistatin (Homo sapiens) (P19883 whole entry, looked up): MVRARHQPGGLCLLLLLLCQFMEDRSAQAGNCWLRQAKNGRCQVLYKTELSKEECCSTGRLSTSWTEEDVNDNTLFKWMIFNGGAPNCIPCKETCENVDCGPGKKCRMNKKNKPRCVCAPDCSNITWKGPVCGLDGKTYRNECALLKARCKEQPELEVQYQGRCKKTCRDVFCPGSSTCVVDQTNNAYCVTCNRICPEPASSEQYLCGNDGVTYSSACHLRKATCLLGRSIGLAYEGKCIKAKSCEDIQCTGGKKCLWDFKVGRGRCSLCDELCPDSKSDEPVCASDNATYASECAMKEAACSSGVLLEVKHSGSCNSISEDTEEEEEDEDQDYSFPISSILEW
Sequence of Albumin (Bos taurus) (P02769 whole entry, looked up): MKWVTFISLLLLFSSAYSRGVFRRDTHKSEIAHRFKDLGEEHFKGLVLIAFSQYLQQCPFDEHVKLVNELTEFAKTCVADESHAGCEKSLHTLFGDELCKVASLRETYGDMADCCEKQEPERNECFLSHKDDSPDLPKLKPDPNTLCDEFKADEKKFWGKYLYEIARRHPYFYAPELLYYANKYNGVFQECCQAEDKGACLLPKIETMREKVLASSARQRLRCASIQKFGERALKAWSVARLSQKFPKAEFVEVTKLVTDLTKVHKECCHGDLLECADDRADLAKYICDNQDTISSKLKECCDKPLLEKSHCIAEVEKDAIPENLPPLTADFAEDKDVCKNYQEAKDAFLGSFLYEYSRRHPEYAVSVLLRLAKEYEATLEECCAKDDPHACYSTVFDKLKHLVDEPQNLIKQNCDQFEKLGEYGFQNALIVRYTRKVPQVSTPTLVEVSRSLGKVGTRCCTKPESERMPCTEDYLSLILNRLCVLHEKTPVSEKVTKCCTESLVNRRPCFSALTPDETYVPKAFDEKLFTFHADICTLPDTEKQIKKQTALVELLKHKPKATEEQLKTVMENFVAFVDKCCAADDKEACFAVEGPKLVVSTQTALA
Sequence of Focal adhesion kinase 1 (Homo sapiens) (Q05397 whole entry, looked up): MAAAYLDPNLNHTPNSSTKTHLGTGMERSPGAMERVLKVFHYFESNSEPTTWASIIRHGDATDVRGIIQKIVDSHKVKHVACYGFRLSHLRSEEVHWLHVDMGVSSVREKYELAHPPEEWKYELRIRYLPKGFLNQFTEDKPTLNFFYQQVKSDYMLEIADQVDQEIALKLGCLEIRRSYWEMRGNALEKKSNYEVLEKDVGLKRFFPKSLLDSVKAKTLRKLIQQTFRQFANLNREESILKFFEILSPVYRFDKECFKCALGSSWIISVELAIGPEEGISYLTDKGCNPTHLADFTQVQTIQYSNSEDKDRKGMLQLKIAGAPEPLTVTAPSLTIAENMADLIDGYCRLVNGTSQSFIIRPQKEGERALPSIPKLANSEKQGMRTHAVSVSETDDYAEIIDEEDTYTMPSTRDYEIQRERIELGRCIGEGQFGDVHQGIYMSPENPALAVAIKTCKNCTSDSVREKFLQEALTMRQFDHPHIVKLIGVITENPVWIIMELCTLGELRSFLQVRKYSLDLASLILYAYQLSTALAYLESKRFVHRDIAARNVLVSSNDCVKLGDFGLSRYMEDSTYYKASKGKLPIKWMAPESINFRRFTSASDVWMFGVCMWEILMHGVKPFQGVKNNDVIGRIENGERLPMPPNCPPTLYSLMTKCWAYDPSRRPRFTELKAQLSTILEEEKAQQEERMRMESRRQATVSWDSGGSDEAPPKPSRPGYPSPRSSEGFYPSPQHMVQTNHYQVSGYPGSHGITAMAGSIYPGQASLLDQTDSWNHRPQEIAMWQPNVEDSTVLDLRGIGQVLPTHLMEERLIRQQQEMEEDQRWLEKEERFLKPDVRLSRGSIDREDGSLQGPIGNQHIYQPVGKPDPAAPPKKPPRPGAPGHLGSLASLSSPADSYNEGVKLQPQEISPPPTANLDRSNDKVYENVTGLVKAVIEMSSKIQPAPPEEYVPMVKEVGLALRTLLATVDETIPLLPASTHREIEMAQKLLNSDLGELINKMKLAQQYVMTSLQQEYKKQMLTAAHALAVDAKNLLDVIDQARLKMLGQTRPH
Sequence of Luciferin 4-monooxygenase (Photinus pyralis) (P08659 whole entry, looked up): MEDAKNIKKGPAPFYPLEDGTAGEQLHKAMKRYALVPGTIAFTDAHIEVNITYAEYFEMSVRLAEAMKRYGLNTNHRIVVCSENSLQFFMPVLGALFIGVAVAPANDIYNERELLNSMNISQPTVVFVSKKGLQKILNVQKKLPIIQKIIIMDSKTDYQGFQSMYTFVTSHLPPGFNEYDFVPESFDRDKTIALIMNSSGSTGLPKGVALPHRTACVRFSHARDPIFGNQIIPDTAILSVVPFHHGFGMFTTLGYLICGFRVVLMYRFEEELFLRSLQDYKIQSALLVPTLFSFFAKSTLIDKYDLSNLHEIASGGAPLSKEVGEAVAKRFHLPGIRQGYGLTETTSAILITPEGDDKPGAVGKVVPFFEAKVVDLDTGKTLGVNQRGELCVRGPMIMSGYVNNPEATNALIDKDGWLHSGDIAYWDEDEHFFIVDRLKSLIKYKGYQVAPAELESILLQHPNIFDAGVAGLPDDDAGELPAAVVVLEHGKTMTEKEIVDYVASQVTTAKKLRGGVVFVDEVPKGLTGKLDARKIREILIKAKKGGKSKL
Sequence of Fibroblast growth factor 2 (Homo sapiens) (P09038 whole entry, looked up): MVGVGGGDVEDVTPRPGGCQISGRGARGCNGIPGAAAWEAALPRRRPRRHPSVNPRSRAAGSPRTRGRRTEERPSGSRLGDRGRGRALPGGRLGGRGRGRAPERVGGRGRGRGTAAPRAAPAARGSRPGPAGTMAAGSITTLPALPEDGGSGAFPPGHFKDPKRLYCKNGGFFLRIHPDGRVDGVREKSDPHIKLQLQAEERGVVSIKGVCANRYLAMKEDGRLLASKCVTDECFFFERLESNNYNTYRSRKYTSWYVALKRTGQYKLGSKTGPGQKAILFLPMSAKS

Turning to `C=CCC(OC(C)=O)[C@@H]1[C@@H](N(Cc2cc3ccccc3o2)C(=O)c2cccc3ccccc23)c2cc(OCCCO)ccc2N1C(=O)Cc1ccc(OC)cc1` (stereo not given in full), the composite z-score in test [1] is -0.131; in [3] it was 0.0602; in test [4], -0.0937; in test [5], 0.327; in test [6], 0.497; in [7], -0.0685. Further, the composite z-score was -0.0427 in [8]; 0.364 in [9]; -0.162 in test [10]; 0.305 in test [11]; -0.328 in [12]; -0.109 in [13]. For the same molecule, the composite z-score turned out to be 0.412 in test [14]; 1.02 in [15]; 0.78 in test [16]; 0.339 in test [18]; 0.637 in test [19]. Besides, in [2], the composite Z-score is 0.495 (inactive). Moreover, the z-score in [17] was -0.529; in test [20], 0.48 (inactive).
With `O=S(=O)(NCCCO)c1ccc(Br)cc1`, the composite z-score in test [1] was 0.45; in test [3], -0.0414; in test [4], -0.057; in [5] it was 0.62; in test [6], 0.0505; in test [7] it was 0.337. The composite z-score in test [8] was 0.522; in [9], 0.678; in test [10], 0.397; in test [11], 0.309; in [12], 0.918; in [13], 0.0087. Besides, the composite z-score in test [14] was -0.088; in test [15], 1.17; in test [16], 0.663; in [18] it was -0.0569; in test [19], 0.54. Also, the composite Z-score in test [2] was -0.854 (inactive). In addition, the figures for the z-score in [17] and in test [20] were 0.802 and -0.0622 (inactive), respectively.
Regarding `COCCOC(=O)N1C(=O)[C@@]2(c3ccccc31)[C@H](c1ccc(O)cc1)N1[C@H](c3ccccc3)[C@H](c3ccccc3)OC(=O)[C@H]1[C@@H]2C(N)=O`, the composite z-score in test [1] was 0.436; in [3] it was -0.27; in test [4] it was -0.114; in [5], 0.711; in test [6], 0.531; in test [7] it was -0.0821. The composite z-score in test [8] is -0.764; in test [9] it was -1.04; in [10] it was 0.035; in test [11], -0.445; in test [12], -0.218; in test [13], -0.046. Besides, the composite z-score in [14] was -1.35; in [15], -0.601; in test [16], -0.239; in [18] it was -0.0341; in test [19], -0.0601. For the same molecule, in test [2], the composite Z-score is 0.313 (inactive). Also, the z-score is 0.181 in test [17] and -0.144 (inactive) in test [20].
Consider `[N-]=[N+]=Nc1ccccc1[C@@H]1OC(c2ccc(OCCCO)cc2)=N[C@]1(CCS(=O)(=O)c1ccccc1)C(=O)N1CCCCC1`, for which the composite z-score in test [1] is 1.03; in test [3], 0.144; in [4], 0.139; in [5], 0.625; in [6], 1.93; in [7], 0.686. Besides, the composite z-score in test [8] is 1.29; in test [9], -0.74; in [10] it was 1.2; in test [11], 2.13; in test [12], 1.23; in test [13] it was 0.539. The composite z-score in [14] was 0.998; in test [15], 1.29; in test [16] it was 0.234; in [18], -0.0697; in test [19], 1.42. Further, in test [2], the composite Z-score was -0.0281 (inactive). Moreover, the z-score was -0.0343 in [17] and -9.85 (active) in test [20].
With `CN(C)CCCC[C@@H]1NC(=O)[C@@H]2C[C@H](C(=O)NCCCCCN)[C@H](c3ccc(O)cc3)N2C1=O`, the composite z-score in test [1] was 0.932; in test [3], 0.0229; in [4] it was -0.0478; in [5], 0.462; in test [6], 0.984; in test [7], 0.443. In addition, the composite z-score in test [8] is 1; in [9] it was -1.76; in [10], 1.1; in test [11], 0.637; in test [12], 0.732; in [13], 0.91. For the same molecule, the composite z-score in [14] was 0.502; in test [15] it was -0.126; in test [16], -0.585; in test [18], -0.318; in test [19] it was 1.09. For the same molecule, the composite Z-score in [2] is 0.351 (inactive). The z-score was 0.393 in [17] and -0.806 (inactive) in [20].
